DT40 TDP1 CPT: DT40-hTDP1 cell growth loss with CPT | chicken DT40 Tdp1-/-;hTDP1 cells + 20 nM CPT, ATP luminescence, 48 h | Potency, µM (top dose mostly 46.2 µM), inactives show top-dose activity change, negative = growth inhibition, actives largely listed as inhibitors | 420,000 tested, 12% active; further: potency means the concentration at half of the fitted maximal effect; nearly all actives have a fitted effect of over 55% in size
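Cell growth measured by CellTiter-Glo luminescence after a minimum 48 h, 37 C compound exposure with 20 nM CPT in Tdp1-knockout DT40 cells stably expressing hTDP1, seeded 400/well; qHTS titration format.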
IL1B secr inh: inhibitors of inflammasome signaling (IL-1 beta secretion) | THP-1 LPS/ATP IL-1B secretion, AlphaLISA, 16 h; active compounds read low | activity change, % at 57.5 µM | 360,000 tested, 4.7% active | AID 743279; in the data active means activity change below about -50%; inconclusive means mostly about -30% to -49%
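THP-1 cells pretreated 1 hr with compounds (up to 57.5 uM final), then stimulated with LPS (250 ng/mL final) plus ATP (1.25 mM final); secreted IL-1B measured by AlphaLISA after 16 hr, decreased signal indicating inhibition.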
LDHA block: inhibitors of human lactate dehydrogenase A; P00338; purified LDHA, NADH/diaphorase-resazurin fluorescence; active compounds read low; activity change, % (values are at about 110 or 230 µM); 480,000 tested, 0.15% active; AID 1347041; in the data active means activity change below about -30%; inconclusive means mostly about -25% to -30%;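 further: plate controls were DMSO wells for no effect and wells without enzyme for full effect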
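Human LDH5 at 2 nM final in Tris HCl pH 7.4 with 0.06 mM NADH and 0.2 mM pyruvate, reacted 5 minutes at room temperature. Remaining NADH coupled via diaphorase/resazurin; resorufin fluorescence read at 0 and 20 minutes, normalized to enzyme-free and DMSO wells.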
RORg inh: inhibitors of mouse ROR gamma transcriptional activity; P51450; Drosophila S2 Gal4-RORgamma UAS-luciferase reporter, 20 h; Potency, µM (top dose mostly 53.6 µM), for the others: at the highest dose activity change, negative = inhibition, hits mostly inhibitors; 310,000 tested, 5.4% active; further: potency means the concentration at half of the fitted maximal effect; nearly all actives have a fitted effect of over 60% in size
Target sequence (P51450 whole entry, looked up, the tested form may be a part): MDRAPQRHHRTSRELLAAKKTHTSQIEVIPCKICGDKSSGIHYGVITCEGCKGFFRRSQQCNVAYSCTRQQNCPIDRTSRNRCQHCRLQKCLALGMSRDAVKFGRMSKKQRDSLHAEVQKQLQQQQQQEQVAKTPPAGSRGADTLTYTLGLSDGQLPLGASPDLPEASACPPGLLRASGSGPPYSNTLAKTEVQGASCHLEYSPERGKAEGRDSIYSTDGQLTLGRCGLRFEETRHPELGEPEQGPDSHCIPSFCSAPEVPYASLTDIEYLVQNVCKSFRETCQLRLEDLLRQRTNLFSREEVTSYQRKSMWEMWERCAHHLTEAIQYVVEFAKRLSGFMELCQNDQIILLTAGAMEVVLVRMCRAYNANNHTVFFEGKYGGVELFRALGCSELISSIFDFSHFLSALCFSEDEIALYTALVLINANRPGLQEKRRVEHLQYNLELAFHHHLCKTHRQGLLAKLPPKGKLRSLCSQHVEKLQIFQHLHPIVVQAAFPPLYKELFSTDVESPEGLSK
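Drosophila S2 cells stably expressing Gal4-DBD/mouse RORγ fusion under metallothionein promoter plus UAS-luciferase; compound 1 h, then 700 uM CuSO4 induction for 20 h at ambient temperature; inhibition read as reduced luminescence.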
TDP1 cell noCPT: qHTS for Inhibitors of human tyrosyl-DNA phosphodiesterase 1 (TDP1): qHTS in cells in absence of CPT. Potency, µM (titrated, usually from 46.2 µM), inactives show at the highest dose activity change, negative = growth inhibition, most hits filed as inhibitors. DT40 Tdp1-/- hTDP1 cells, no CPT, ATP luminescence, 48 h. 420,000 tested, 15% active. AID 686978, 2013; further: potency means the concentration at half of the fitted maximal effect; nearly all actives have a fitted effect of over 55% in size
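Compound effects on proliferation are scored in DT40 Tdp1-/-;hTDP1 cells in the absence of CPT. ATP levels (CellTiter-Glo luminescence) are recorded after a ≥48 hr, 37 °C incubation.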
VP16 counter: Gal4-VP16 reporter inhibition counter-screen | Drosophila S2 Gal4-VP16 UAS-luciferase, luminescence, 20 h | Potency, µM (series often up to 53.6 µM), inactives show top-dose activity, negative = inhibition, hits mostly inhibitors | 310,000 tested, 3.5% active;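 further: Gal4-VP16 expression switched on by copper sulfate through the metallothionein promoter; potency means the concentration at half of the fitted maximal effect; nearly all actives have a fitted effect of over 50% in size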
The depositor's hits bear a star; ? = inconclusive; nt = no result given; [ ] = remark or other dose. Hits are enriched below; roughly 18% of the tested compounds scored in any of these assays. Unless noted, the call rests on the fitted dose curve; in most records, active means well fitted curve in the direction sought with a large enough effect; inconclusive means small, poorly fitted or top-dose-only effect, or another doubt; inactive means no such curve, though single readings can be large; an effect the other way counts as inactive or inconclusive. Unless noted, on the % scale 0 is the no-effect control and ±100 the full control effect.

SMILES | DT40 TDP1 CPT | IL1B secr inh | LDHA block | RORg inh | TDP1 cell noCPT | VP16 counter
CCN(CC(=O)N1c2ccccc2SCC1c1ccccc1)Cc1nc2ccccc2c(=O)[nH]1 (stereo unspecified) | nt | nt | 6.4 | nt | nt | nt
C=CCN=C1N[C@@H](c2ccccc2)C(C(=O)OC)=C(C)N1CCOC | -27.5% | -7.5 | -8.6 | 0.0% | -23.3% | -4.0%
Cc1ccc(NC(=O)CCc2ccccc2)cc1S(=O)(=O)N1CCOCC1 | -29.3% | 29.0 | -6.6 | nt | ? | nt
Cc1ccc(C2Nc3cc(C)c(C)cc3-n3c(-c4ccccc4)c4c(=O)n(C)c(=O)n(C)c4c32)o1 (stereo unspecified) | 7.31µM* | nt | 7.7 | nt | 9.2µM* | nt
Cc1ccc(S(=O)(=O)N2CCN(c3nc(CN4CCCC4)nc4sc(C)c(C)c34)CC2)cc1 | ? | ? | -5.6 | nt | ? | nt
Cc1ccccc1C(=O)Cn1c(=O)n(CCc2ccccc2)c(=O)c2sccc21 | nt | nt | 5.7 | nt | nt | nt
CCn1cc(C(=O)O)c(=O)c2cc(F)c(N3CCN(S(=O)(=O)c4ccc(NC(C)=O)cc4)CC3)cc21 | -27.4% | 0.0 | 5.9 | 9.4% | ? | -4.8%
Cn1c2ccccc2c(=O)c2ccc(-c3ccc4c(c3)OCO4)cc21 | ? | -7.6 | -4.4 | -9.5% | 13µM* | -5.8%
CC(=O)c1cccc(OCC(=O)N2CCCc3ccccc32)c1 | ? | 54.7 | -6.7 | -14.0% | 16.4µM* | -6.6%
O=C(CCCc1nc(-c2ccccc2)no1)NCC1CCCO1 (stereo unspecified) | nt | nt | 0.8 | nt | nt | nt
O=S(=O)(NC1c2cccc3cccc(c23)C1Sc1ncccn1)c1ccc(Cl)cc1 (stereo unspecified) | ? | 8.4 | -8.2 | -21.0%[10 µM] | ? | -9.4%
CCN(C)c1ccc(/C=C/c2ccnc3ccccc23)cc1 | 11.2µM* | nt | 5.7 | nt | 11.2µM* | nt
C=CCn1c(NCCc2ccccc2)nc2c1c(=O)n(C)c(=O)n2C | 9.2µM* | -21.1 | -2.4 | 0.0% | 8.2µM* | ?
Cc1cc(C)cc(NC(=O)c2cnn(-c3ccccc3)c2C2CCNCC2)c1 | ? | -26.1 | -1.2 | -5.7% | 16.4µM* | -21.7%
Cc1ccccc1-c1nc(-c2ccccc2OCC(=O)N2CCCC(C)C2)no1 (stereo unspecified) | nt | nt | -1.4 | nt | nt | nt
O=C(Cn1c(-c2ccccc2)noc1=O)Nc1ccc(N2CCCCCC2)cc1 | 15.8µM* | 2.9 | 9.8 | 12.2% | 17.8µM* | -0.5%
CCCCCc1coc2cc(O)ccc2c1=O | nt | nt | -2.6 | nt | nt | nt
CC(C)(C)S(=O)N1Cc2cc(C(=O)NCc3ccc4c(c3)OCO4)nc(-c3cccc(-c4ccccc4)c3)c2[C@@H]1CCO (stereo partly specified) | 23.1µM* | -28.3 | -5.2 | nt | ? | nt
COc1cccc(C=C(C#N)C(=O)c2ccccc2)c1 | -5.3% | 22.9 | -4.4 | nt | 0.1% | nt
O=S(=O)(NCC1(c2ccccc2)CC1)c1ccc(Cl)cc1 | nt | nt | -12.0 | nt | nt | nt
O=C(COC(=O)c1ccc(O)cc1)Nc1ccc(OC(F)F)cc1 | ? | 36.5 | -2.9 | 32.0% | 16.4µM* | -2.6%
COc1cc(=O)n(-c2ccc(C)cc2)nc1C(=O)NCc1ccc(C)cc1 | nt | nt | -3.7 | nt | nt | nt
CCCCn1c(N)c(N(CC)C(=O)Cn2c(CC)nc3ccccc32)c(=O)[nH]c1=O | nt | nt | 6.2 | nt | nt | nt
COc1ccc(CC(=O)Nc2ccc(-c3nc4ccccc4s3)c(C)c2)cc1OC | ? | nt | -3.7 | nt | 25.9µM* | nt
C/C(=N\OCC(=O)Nc1ccc(OC(F)(F)F)cc1)c1ccc2c(c1)OCCO2 | -1.5% | -69.4* | -1.9 | ? | ? | ?
SMILES | DT40 TDP1 CPT | IL1B secr inh | LDHA block | RORg inh | TDP1 cell noCPT | VP16 counter
CCOC(=O)Nc1sc(C)nc1-c1ccccc1 | 10.1% | -6.2 | -2.0 | -1.4% | -4.1% | 1.2%
CCC(Sc1ccccn1)C(=O)Nc1nnc(C)s1 (stereo unspecified) | -16.7% | 12.1 | 3.1 | 10µM* | -2.4% | -29.9%
CCN(c1ccccc1)c1nc2c(c(=O)[nH]c(=O)n2C)n1CC(=O)O | nt | nt | 2.9 | nt | nt | nt
Cc1ccc(-c2nc3ccc(C)cn3c2Cc2ccsc2)cc1 | ? | -28.6 | 0.0 | nt | 14.6µM* | nt
CC1=C(C(=O)OCC2CCCO2)C(c2cccc(C(F)(F)F)c2)C2=C(CC(c3ccco3)CC2=O)N1 (stereo unspecified) | ? | -53.1* | 0.0 | ? | ? | -1.0%
COc1ccccc1NC(=O)C1=C(C)Nc2nc(SCc3ccccc3F)nn2C1c1ccncc1 (stereo unspecified) | -6.3% | nt | -1.9 | nt | -23.9% | nt
Cc1ccccc1NC(=O)COc1coc(CN2CCCc3ccccc32)cc1=O | 20.6µM* | -3.6 | 1.6 | nt | 14.6µM* | nt
O=[N+]([O-])c1cccc2c(Cl)ccnc12 | ? | -3.9 | -3.8 | -8.4% | ? | -0.9%
O=C(Cn1ncc2ccccc2c1=O)NCCc1ccccc1 | nt | nt | 0.1 | nt | nt | nt
CC(Oc1ccc(Cl)cc1)C(=O)NNC(=S)NC(=O)c1ccco1 (stereo unspecified) | ? | 72.9 | -12.3 | 12.6µM* | 16.4µM* | ?
COc1ccc(OC)c(NC(=O)c2ccc3nc(-c4ccccc4)c(-c4ccccc4)nc3c2)c1 | nt | nt | nt | -18.0% | nt | -25.3%
Cc1cc(NS(=O)(=O)c2ccc(NC(=O)/C=C/c3ccccc3)cc2)nc(C)n1 | 10.6% | 35.4 | -5.5 | nt | -0.4% | nt
C[N+]1(Cc2ccccc2)CCC(C(=O)OCC2CCCC2)CC1 (stereo unspecified) | ? | nt | nt | nt | 20.6µM* | nt
COc1cccc(C2=NOC(C(=O)NC(C)(C)C)C2)c1 (stereo unspecified) | -3.1% | -9.6 | 1.0 | -17.0% | -0.3% | -5.5%
CCOC(=O)C(=O)Nc1nc(-c2ccccc2)c(-c2ccccc2)o1 | -12.2% | -9.0 | -0.1 | 20µM* | -17.2% | -15.5%
COc1ccc(-c2cc(C(=O)N(Cc3ccc(Cl)cc3)Cc3ccco3)no2)cc1 | nt | nt | -2.5 | nt | nt | nt
CC(=O)c1cc(F)c(N2CCN(C(=O)Cc3ccccc3)CC2)cc1C | 14.6µM* | -13.1 | -7.9 | 25.0% | 14.6µM* | -12.3%
CCN(CC(=O)NCC(=O)Nc1ccc(Br)cc1C)Cc1ccccc1 | -19.3% | -62.8* | -7.7 | nt | ? | nt
Cc1nn(C)cc1/C=C/C(=O)c1ccccc1 | -25.7% | ? | -6.4 | ? | -23.5% | ?
COc1ccc(-c2nc(NC(=O)c3nn(C(C)C)c(=O)c4ccccc34)sc2C)cc1 | nt | nt | 6.6 | nt | nt | nt

Bioassay records from PubChem BioAssay.
